High-throughput results as filed in PubChem.
MARV entry inh: inhibitors of Marburg virus binding or cell entry. hit rate 1.8% among 300,000. Potency, µM (doses to about 37.8 µM), for inactives: at the top dose activity change, negative = inhibition, hits mostly inhibitors. AID 540276. Marburg virus pseudotyped entry inhibition, cell reporter; calls by dose curve; tested in HEK293 cells; note: potency is the fitted concentration of half-maximal effect; % is set by controls: 0 for no effect and ±100 for the full control effect
Pf growth 96h: P. falciparum growth inhibition at 96 hour, primary screen for plastid delayed-death inhibitors. P. falciparum luciferase reporter growth, 96 h. Potency, µM (series often up to 28.7 µM), inactives show at the highest dose activity change, negative = inhibition, actives largely listed as inhibitors. hit rate 6.9% among 320,000. AID 504834; note: potency is the fitted concentration of half-maximal effect; % is set by controls: 0 for no effect and ±100 for the full control effect
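Two-generation exposure (96 h) targets delayed-death phenotype. Reporter parasites carrying integrated firefly luciferase, in red cells at 2% hematocrit and 0.05% parasitemia final, kept at 37 C, 5% CO2; luminescence loss indicates inhibition.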
Pf growth 48h: P. falciparum growth inhibition at 48 hours (one generation); hit rate 5.9% among 310,000; P. falciparum luciferase growth in erythrocytes, 48 h; Potency, µM (series often up to 28.7 µM), without a hit: at the top dose activity change, negative = inhibition, most hits filed as inhibitors; note: potency is the fitted concentration of half-maximal effect; % is set by controls: 0 for no effect and ±100 for the full control effect
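Compounds are pin-transferred into medium, infected erythrocytes (2% hematocrit, 0.1% parasitemia final) are added, and plates sit one parasite generation at 37 C in 5% CO2. Detection reagent is then added and luminescence measured.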
LASV entry inh: inhibitors of Lassa virus binding or cell entry. Lassa virus pseudotype entry inhibition, cell reporter. Potency, µM (top dose mostly 37.9 µM), for inactives: top-dose activity change, negative = inhibition, usual class: inhibitors. hit rate 1.2% among 300,000. AID 540256; calls by dose curve; tested in HEK293 cells; note: potency is the fitted concentration of half-maximal effect; % is set by controls: 0 for no effect and ±100 for the full control effect; nearly all actives have a fitted effect of over 50% in size
Shiga toxin inh: Shiga toxin inhibition | Vero cells, Shiga toxin protein synthesis inhibition reporter | AID 2315 | inhibition, % at 38.7 µM | hit rate 9.2% among 290,000; in the data active = inhibition mostly above about 28%, no sharp cut-off; inactive = mostly below about 43%; note: 0% is about no effect
CHX counter: affects cycloheximide protein synthesis inhibition readout, counter-screen; cell reporter, cycloheximide protein synthesis inhibition counterscreen; max response, %; hit rate 12% among 300,000; AID 2314; in the data active = max response mostly above about 13%, no sharp cut-off; inactive = mostly below about 14%; note: read at 38.3 µM for the half of the compounds with a filed dose; 0% is about no effect
An asterisk follows results filed as active; i = inactive; ? = inconclusive; . = no result shown; [ ] = another dose, or the depositor's remark. Hits are enriched below; roughly 19% of the tested compounds scored in any of these assays. Unless noted, calls come from the whole dose curve; as a rule, active = well fitted inhibition curve with a large enough effect; inconclusive = small, poorly fitted or top-dose-only effect, or another doubt; inactive = no such curve, though single readings can be large or run the other way.

SMILES	MARV entry inh	Pf growth 96h	Pf growth 48h	LASV entry inh	Shiga toxin inh	CHX counter
Cn1c(Cl)cnc1C(O)c1ccccc1 (stereo unspecified)	13%	6.6µM*	8%	-9%	-10	8
CCN1C(=O)/C(=C\N(C(C)=O)c2ccccc2)OC1=S	17%	12µM*	32%	-12%	31*	32*
COc1ccc(C2CC(O)(c3ccccc3)Oc3c(C)ccc(C(C)C)c32)cc1 (stereo unspecified)	.	.	.	.	17	-3
CSc1ccccc1NC(=O)C1=CC(c2cccs2)=NS(=O)(=O)N1C	.	3%	?	.	15*	4
O=C(Nc1ccncc1)c1ccc2ccccc2c1	-6%	?	27%	0%	58*	43*
Cc1cc(C)nc(Nc2n[nH]c(-c3ccccc3C)n2)n1	.	?	70%	.	100*	42*
O=C(Nc1cccc(S(=O)(=O)NC2=NCCC2)c1)c1ccc(OC(F)F)cc1	.	-13%	26%	.	.	.
CCOC(=O)c1ccccc1NC(=O)COC(=O)c1ccccc1C(=O)N(C)c1ccccc1	0%	?	?	-14%	.	.
O=C(Cn1cnc2c(cnn2-c2ccccc2Cl)c1=O)N1CCc2ccccc21	-14%	.	?	-26%	-6	-3
COCCN=c1scc(-c2cccs2)n1/N=C/c1ccc(O)c(O)c1O	.	4.1µM*	9.3µM*	.	55*	32*
O=C(Cn1nnc(-c2cccs2)n1)NCc1ccco1	.	10%	15%	.	51*	12*
Cc1cc(=O)oc2cc(OCc3nnc(-c4ccccc4Br)o3)ccc12	?	.	.	?	-14	-3
CCOC(=O)N1CCc2c(sc3c2c(=O)n(Cc2ccccc2)c(=O)n3Cc2ccccc2F)C1	-4%	?	2.6µM*	11%	-10	-1
CCCN(C(=O)CCNC(=O)Cn1cnc2ccccc2c1=O)c1cccc(C)c1	0%[46.1 µM]	?	6%	?	6	-2
COc1ccc2nc(NC(=O)C34CC5CC(CC(NC(C)=O)(C5)C3)C4)sc2c1	?	57%	38%	?	45*	49*
Cc1c(C(=O)Nc2ccc3c(c2)OCO3)oc2ccccc12	?	347%	255%	-20%	121*	43
COc1ccc(CCNC(=O)COC(=O)C2COc3ccccc3O2)cc1 (stereo unspecified)	.	35%	10%	.	.	.
Cc1ccccc1OC(=O)n1c(=S)oc2cc(Cl)ccc21	?	.	21%	-1%	43	16*
O=C(NC1CCCCC1)c1ccc(S(=O)(=O)N2CCCCC2)cc1	3%	21%	?	2.1µM*	22	7
COc1cccc(C2CC(=O)Nc3c2c(=O)n(C)c2nc4ccccc4n32)c1 (stereo unspecified)	4%[46.1 µM]	.	.	12%[46.1 µM]	.	.
O=C(CN1CC(=O)Nc2ccccc21)Nc1ccc(F)c(F)c1	-8%[46.1 µM]	?	39%	-21%[46.1 µM]	75*	30*
CS/C(Nc1cc(Cl)ccc1Cl)=C(/C#N)C(=O)c1ccco1	?	5.9µM*	3.3µM*	5µM*	25	13
CC1(c2ccccc2)CC(C)(C)N(C(=O)c2cccc(Cl)c2)c2ccccc21 (stereo unspecified)	.	.	.	-19%[46.1 µM]	.	.
O=C(CSc1nc(-c2ccccc2)cc(=O)[nH]1)Nc1ccc(Br)cc1	10%[46.1 µM]	-44%	0%	-11%[46.1 µM]	-3	-4
O=C(CSc1nnc(-c2c[nH]c3ccccc23)o1)NCC1CCCO1 (stereo unspecified)	-5%	?	?	3%	.	.
SMILES	MARV entry inh	Pf growth 96h	Pf growth 48h	LASV entry inh	Shiga toxin inh	CHX counter
O=C(CNC(=O)c1ccc(Cl)cc1)NCCCn1ccnc1	?	?	10µM*	2%	32	-3
O=C(Nc1ccc(Oc2ccc(C(=O)O)c(C(=O)O)c2)cc1)c1cccs1	-17%[46.1 µM]	2.1µM*	7%	-2%	-15	1
O=C1N/C(=C\c2ccccc2)C(O)=C1C=NCc1ccccc1	?	?	49%	8%	15	11
COC(=O)c1ccc(C(=O)NC(=S)Nc2ccc3nc(SC)sc3c2)cc1	?	55%	24%	16%	11	11*
CCOC(=O)c1ccccc1NC(=O)CC1SC(=NC)N(C)C1=O (stereo unspecified)	5%	-2%	21%	0%	2	13
Cc1cc(N2CCOCC2)c(F)cc1C(=O)c1ccccc1	14%	?	?	-2%	17	0
O=C(CSc1c[nH]c2ccccc12)NCc1ccc2c(c1)OCO2	.	19%	14%	.	21	2
CNS(=O)(=O)c1cnccc1N1CCN(C)CC1	0%	-12%	4%	2%	4	-2
Cc1cc(NC(=O)CSc2ccc3nnc(-c4cccnc4)n3n2)no1	.	29%	.	.	-1	0
CC(C)(C)c1ccc(S(=O)(=O)N2CCN(CCC#N)CC2)cc1	.	13%	3%	.	10	-2
c1ccc(OCCOc2ccccc2-c2nnco2)cc1	23%[46.1 µM]	5.2µM*	34%	?	136*	15*
COc1ccc(Br)cc1C(C[N+](=O)[O-])c1c(N)n(C)c(=O)n(C)c1=O (stereo unspecified)	.	?	3.7µM*	.	-13	-5
CC1CCCCN1S(=O)(=O)c1ccc(C(=O)Nc2nnc(-c3ccco3)o2)cc1 (stereo unspecified)	?	4.7µM*	?	?	-16	-2
Cc1cc(Br)c2c(c1)=C(c1sc(N3CCCCCC3)nc1O)C(=O)N=2	-2%	23%	?	?	63*	17*
CN1CCN(Cc2nc3c(c(=O)n(C)c(=O)n3C)n2CCCc2ccccc2)CC1	-28%	?	4%	0%	21	-4
O=C(NCC1(O)CCCCC1)C1CCC(=O)N(Cc2ccccc2F)C1 (stereo unspecified)	9%	?	31%	11%	-13	-3
Cc1cc(C(=O)NC2CCCc3c2cnn3-c2cc(F)cc(F)c2)nn1C (stereo unspecified)	-18%	?	34%	13%	25*	15
COc1ccc(C(C(=O)NC2CCCC2)N(C(=O)c2snc(C(N)=O)c2N)c2cccc(O)c2)cc1 (stereo unspecified)	?	22%	2%	-22%	23	23
Cc1[nH]c2ccc(-c3nnc(SCC(=O)c4ccc(F)cc4)o3)cc2c1C	-22%	?	5%	9.2µM*	-8	0
